Bioassay records: PubChem, National Center for Advancing Translational Sciences (NCATS)
HCMV antiviral: qHTS Assay for inhibitors of the human cytomegalovirus (HCMV); 4.5% of 410,000 active; HFF cells, HCMV-luciferase reporter, 72 h; active compounds read low; activity change, negative = inhibition, % at 57.5 µM; in the data active = activity change below about -60%; inconclusive = no clear call, values can overlap the other calls; inactive = above about -39%
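Steps: HFFs plated, 16 h 37C; compounds added; HCMV-luciferase added to MOI 1 PFU/cell; 72 h 37C; OneGlo reagent, 5 min room temperature; luminescence read, normalized to controls.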
LASV entry inh: qHTS for Inhibitors of binding or entry into cells for Lassa Virus | Lassa virus pseudotype entry inhibition, cell reporter | Potency, µM (top dose mostly 37.9 µM), for inactives: top-dose activity change, negative = inhibition, most hits filed as inhibitors | 1.2% of 300,000 active; calls by dose curve; tested in HEK293 cells; note: potency is the fitted concentration of half-maximal effect; nearly all actives have a fitted effect of over 50% in size
FMDV inh: High Throughput Screening for Foot and Mouth Disease Virus Antivirals. FMDV antiviral cell-based qHTS. Potency, µM (titrated, usually from 57.9 µM), for inactives: at the highest dose activity change, negative = inhibition, hits mostly inhibitors. 1.2% of 410,000 active. AID 1159524, 2015; calls by dose curve; tested in HEK293T cells; note: read-out not given here; potency is the fitted concentration of half-maximal effect; nearly all actives have a fitted effect of over 45% in size
Marburg entry inh: qHTS for inhibitors of binding or entry into cells for Marburg Virus; Marburg virus pseudotyped entry inhibition, cell reporter; Potency, µM (series often up to 37.8 µM), inactives show at the top dose activity change, negative = inhibition, most hits filed as inhibitors; 1.8% of 300,000 active; calls by dose curve; tested in HEK293 cells; note: potency is the fitted concentration of half-maximal effect
HCV inhibitor: qHTS Assay for Inhibitors of Hepatitis C Virus (HCV) | Huh7.5.1 HCVcc-Cre infection, luciferase reporter, 44 h | Potency, µM (doses to about 41.8 µM), for the others: top-dose activity change, negative = inhibition, usual class: inhibitors | 3.4% of 340,000 active; active = well fitted inhibition curve with a large enough effect; inconclusive = small, poorly fitted or top-dose-only effect, or another doubt; inactive = no such curve, though single readings can be large or run the other way; note: potency is the fitted concentration of half-maximal effect
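Antiviral activity was scored by luciferase reporter output from cells infected with HCVcc-Cre (~0.5 moi) in presence of compound, 44 h infection period, cells seeded 1,000/well 4 h prior.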
* hit, by the source's call; ? = inconclusive; / = no result given; + = active, no number; [ ] = dose if it differs, or a comment. An excerpt weighted towards active compounds, which were near 7.9% of everything screened. % is set by controls: 0 for no effect and ±100 for the full control effect.

SMILES	HCMV antiviral	LASV entry inh	FMDV inh	Marburg entry inh	HCV inhibitor
COC(=O)[C@H](CCCN=C(N)N)NC(=O)CCCc1c(-c2ccccc2)[nH]c2c(F)cc(F)cc12	/	/	-17%	/	/
Cc1cc(N2CCCC2)nc(-c2ccccc2O)n1	-102*	6%	13%	0%	3.2µM*
Cc1ccc(CNCc2c(C(=O)O)n(Cc3ccc(C)cc3)c3cc(C)ccc23)cc1	-107*	?	-16%	/	/
CC(=O)c1cccc(NC(=O)c2cc3sc(Cl)cc3n2C)c1	40	/	20%	?	/
CC(=O)NC(=S)Nc1ccc(NC(=S)NC(=O)/C=C/c2ccco2)cc1	-79*	?	28%	-25%	-15%
N#Cc1c2ccc([N+](=O)[O-])cc2[n+]([O-])n1-c1ccccc1	+	/	/	/	1.6µM*
O=C(Cn1nc(CNc2ccc(Cl)cc2)[n+]2c1CCCCC2)c1ccccc1	?	0%	-4%	12%	13%
Cc1ccccc1OCC(=O)Nc1cccc(C(=O)O)c1	-20	0.89µM*	4µM*	?	1%
CCCCN(C)S(=O)(=O)c1ccc(C(=O)N=c2sc3cc(NC(C)=O)ccc3n2C)cc1	-19	-2%	-19%	9%	23%
Cc1cccc(N=C2NC(=O)/C(=C/C=C/c3ccco3)S2)c1	14	18µM*	9%	?	?
COc1ccc2c(CC(=O)NCCN3C(=O)S/C(=C\c4cccnc4)C3=O)coc2c1	17	?	0%	10%	-9%
Cc1oc2ncn(C)c(=O)c2c1C(=O)NCCCN(Cc1ccccc1)C(C)C	8	1%[46.1 µM]	?	/	/
CCOc1ccc(C(=O)CSc2nc3cc(C(=O)NC4CCCC4)ccc3c(=O)n2CC2CCCO2)cc1 (stereo not drawn)	6	-1%[46.1 µM]	-6%	/	/
O=C(Nc1ccc(N2CCOCC2)c(Cl)c1)c1c(F)c(F)c(F)c(F)c1F	-27	-4%	?	-6%	8.9µM*
Cc1csc(NC(=O)C2CC(=O)N(c3ccc4c(c3)OCCO4)C2)n1 (stereo not drawn)	14	/	4%	/	-13%
Cc1ccc(N=Cc2c(O)ccc3ccccc23)cc1F	-16	-19%	0%	1%	-10%
O=S(=O)(O)c1cc(O)c(N=Nc2ccc(O)cc2O)c2ccccc12	?	-1%[46.1 µM]	28µM*	-1%[46.1 µM]	-4%
COCCn1c(-c2ccc(Br)cc2)csc1=Nc1cccnc1	-37	/	32µM*	?	?
Cc1nc(N2CCCCC2)c2c(C)c(C(=O)Nc3cccc(C(F)(F)F)c3)sc2n1	-60*	/	?	/	25µM*
CN1C(=O)C2=NC=NC2N(C)C1=O (stereo not drawn)	/	/	/	6%	/
COc1cccc(C2C(C(=O)Nc3cccnc3)=C(C)Nc3nc(SCc4ccccc4)nn32)c1 (stereo not drawn)	1	-25%[46.1 µM]	-15%	25%[46.1 µM]	/
CCCNC(=O)c1cc(-c2ccc(OC)cc2)on1	40	?	18%	10µM*	-17%
Cc1ccc(N(CCCCN2C(=O)c3ccccc3C2=O)C(=O)c2ccc(Cl)s2)cc1	-62*	?	0%	1%	?
CC(=O)N1CCCC1c1nc2ccccc2n1Cc1ccccc1Cl (stereo not drawn)	2	1%[46.1 µM]	-8%	-1%[46.1 µM]	/
Cc1ccc(-c2nc3cc(NC(=O)C(C)C)ccc3o2)cc1	41	11µM*	-34%	?	?
SMILES	HCMV antiviral	LASV entry inh	FMDV inh	Marburg entry inh	HCV inhibitor
CCOc1ccc(S(=O)(=O)NCc2nc3cccnc3n2Cc2ccccc2OC)cc1	-26	-35%[46.1 µM]	66%	/	/
CCCOc1ccc(C(=O)Nc2nonc2-c2ccc(OCC)cc2)cc1	10	26%[46.1 µM]	6%	0%[46.1 µM]	/
CN(NS(=O)(=O)c1ccc(Br)cc1)c1nc(C(F)(F)F)nc2ccccc12	-64*	?	-28%	?	-15%
COc1ccccc1C1CC(c2c(-c3ccccc3)c3cc(Cl)ccc3[nH]c2=O)=NN1S(C)(=O)=O (stereo not drawn)	9	?	?	?	?
Cc1cc(=O)n(CC(=O)Nc2ccc([N+](=O)[O-])cc2)c(-n2nc(C)cc2C)n1	0	15%[46.1 µM]	-14%	/	/
COc1ccccc1CNCC(O)Cn1c2ccccc2c2ccccc21 (stereo not drawn)	-99*	16µM*	?	8.2µM*	11µM*
CCOC(=O)c1c(C)c(C(=O)NCCc2ccc(OC)cc2)c(C)n1CC	-15	/	-17%	-26%[46.1 µM]	/
COc1cc(CNC(=O)c2cnn(-c3ncc4c(n3)-c3ccccc3CC4)c2C)cc(OC)c1OC	/	/	25%	/	/
